Reference: PubChem BioAssay AID1159580 (chemical genetic matrix, 2015)
Hit rate of the full screen: of about 5,500 compounds, about 2,000 (36%) were called active. Inconclusive results (about 18%) are left out. Rule as the data show it: active = normalized growth mostly below about 0.91 (no sharp cut-off); inconclusive = no clear call, values can overlap the other calls; inactive = mostly above about 0.92. This is one part of the list.

Assay: chemical genetic growth profiling, strain panel (AID 1159580);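 also: tested at 20 µM; growth read once vehicle control cultures reached saturation at 30 °C; 1 = growth at the plate median or of vehicle wells; lower values mean less growth of the strain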
Conditions: S. cerevisiae deletion strains, growth OD
[1] = locus YHR030C, strain SLT2, stronger effect = lower value
[2] = locus YHR079C, strain IRE1, stronger effect = lower value
[3] = locus YJL095W, strain BCK1, stronger effect = lower value
[4] = locus YJR066W, strain TOR1, stronger effect = lower value
[5] = locus YLR113W, strain HOG1, stronger effect = lower value
[6] = locus YNL183C, strain NPR1, stronger effect = lower value
[7] = locus YOR231W, strain MKK1, stronger effect = lower value
[8] = locus YPL256C, strain CLN2, stronger effect = lower value

Measured: normalized growth

Fc1ccc(N/N=C\Cc2nnnn2-c2ccccc2)c(F)c1
active: locus YDL214C, strain PRR2, stronger effect = lower value 0.554 | locus YDR477W, strain SNF1, stronger effect = lower value 0.332 | locus YER123W, strain YCK3, stronger effect = lower value 0.283 | locus YER133W, strain GLC7, stronger effect = lower value 0.592 | locus YFR019W, strain FAB1, stronger effect = lower value 0.414 | locus YGR040W, strain KSS1, stronger effect = lower value 0.478 | locus YGR052W, strain FMP48, stronger effect = lower value 0.302 | locus YGR092W, strain DBF2, stronger effect = lower value 0.122 | [1] 0.387 | [2] 0.366 | locus YHR082C, strain KSP1, stronger effect = lower value 0.571 | [3] 0.16 | locus YJL157C, strain FAR1, stronger effect = lower value 0.519 | locus YJR066W, strain TOR1 (second series), stronger effect = lower value 0.246 | [4] 0.356 | locus YKL048C, strain ELM1, stronger effect = lower value 0.55 | locus YKL067W, strain YNK1, stronger effect = lower value 0.427 | locus YKL101W, strain HSL1, stronger effect = lower value 0.341 | locus YKL203C, strain TOR2, stronger effect = lower value 0.481 | [5] 0.426 | locus YLR133W, strain CKI1, stronger effect = lower value 0.55 | locus YLR403W, strain SFP1, stronger effect = lower value 0.429 | locus YML070W, strain DAK1, stronger effect = lower value 0.249 | locus YMR205C, strain PFK2 (second series), stronger effect = lower value 0.646 | locus YNL020C, strain ARK1, stronger effect = lower value 0.536 | [6] 0.358 | locus YNL307C, strain MCK1 (second series), stronger effect = lower value 0.189 | locus YOL136C, strain PFK27, stronger effect = lower value 0.385 | locus YOR061W, strain CKA2, stronger effect = lower value 0.222 | locus YOR119C, strain RIO1, stronger effect = lower value 0.408 | [7] 0.328 | locus YPL031C, strain PHO85, stronger effect = lower value 0.315 | locus YPL153C, strain RAD53, stronger effect = lower value 0.359 | locus YPL204W, strain HRR25, stronger effect = lower value 0.406 | [8] 0.537
inactive: locus YAR019C, strain CDC15, stronger effect = lower value 0.957 | locus YBL105C, strain PKC1, stronger effect = lower value 0.951 | locus YBR135W, strain CKS1, stronger effect = lower value 0.947 | locus YBR136W, strain MEC1, stronger effect = lower value 0.952 | locus YBR160W, strain CDC28, stronger effect = lower value 0.961 | locus YDL017W, strain CDC7, stronger effect = lower value 0.956 | locus YDL028C, strain MPS1, stronger effect = lower value 0.955 | locus YDL101C, strain DUN1, stronger effect = lower value 0.967 | locus YDL108W, strain KIN28, stronger effect = lower value 0.948 | locus YDL132W, strain cdc53, stronger effect = lower value 0.952 | locus YDR052C, strain DBF4, stronger effect = lower value 0.946 | locus YDR054C, strain cdc34, stronger effect = lower value 0.904 | locus YDR226W, strain ADK1, stronger effect = lower value 0.95 | locus YFL009W, strain cdc4, stronger effect = lower value 0.954 | locus YFL029C, strain CAK1, stronger effect = lower value 0.955 | locus YFR003C, strain YPI1, stronger effect = lower value 0.955 | locus YFR028C, strain CDC14, stronger effect = lower value 0.953 | locus YHR205W, strain SCH9, stronger effect = lower value 0.622 | locus YIL147C, strain SLN1, stronger effect = lower value 0.958 | locus YJL128C, strain PBS2, stronger effect = lower value 0.963 | locus YJR016C, strain ILV3, stronger effect = lower value 0.973 | locus YKL193C, strain SDS22, stronger effect = lower value 0.954 | locus YMR001C, strain CDC5, stronger effect = lower value 0.951 | locus YMR277W, strain FCP1, stronger effect = lower value 0.952 | locus YNL006W, strain LST8, stronger effect = lower value 0.962 | locus YNL161W, strain CBK1, stronger effect = lower value 0.954 | locus YNL207W, strain RIO2, stronger effect = lower value 0.952 | locus YNL222W, strain SSU72, stronger effect = lower value 0.954 | locus YOL078W, strain AVO1, stronger effect = lower value 0.947 | locus YOR329C, strain SCD5, stronger effect = lower value 0.964 | locus YPL209C, strain IPL1, stronger effect = lower value 0.958 | locus YPR025C, strain CCL1, stronger effect = lower value 0.956 | locus YPR106W, strain ISR1, stronger effect = lower value 0.976 | locus YPR111W, strain DBF20, stronger effect = lower value 0.97 | strain NNK1, stronger effect = lower value 0.971 | strain TSCII, stronger effect = lower value 0.945

CS(=O)(=O)c1ccc([C@@H](O)[C@H](CF)NC(=O)C(Cl)Cl)cc1
inactive: [1] 1.03 | [2] 0.953 | [3] 0.973 | [4] 0.956 | [5] 0.935 | [6] 0.909 | [7] 0.969 | [8] 0.943
